Pf Dd2 growth: Plasmodium falciparum Dd2 growth inhibition; P. falciparum Dd2 growth, SYBR Green, 72 h; Potency, µM (titrated, usually from 28.9 µM), inactives show at the highest dose activity, negative = inhibition, most hits filed as inhibitors; 4.3% of 120,000 active; active = well fitted inhibition curve with a large enough effect;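 also: plate controls were DMSO vehicle for no effect and reference drug for full effect; nearly all actives have a fitted effect of over 65% in size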
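Readout: SYBR Green fluorescence, 485 nm excitation, 535 nm emission, after ~16 h lysis at 37C. Before that, Dd2-infected red cells (2.5% hematocrit) grew 72 h with compound, 29 uM top final concentration.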
* marks the source's active call; other numbers are inactive results; i = inactive; [ ] = dose if it differs, or a comment. The entries come from a sample that favours hits as a whole. Potency is read from the fitted curve at half-maximal effect.

SMILES	Pf Dd2 growth
O=C(Cc1ccccc1F)N1CCC(c2noc(-c3cccnc3)n2)C1 (configuration not stated)	i[5.79 µM]
Fc1ccc(Nc2nc(-c3cccc(Cl)c3)c3c(n2)-c2ccccc2OC3)c(F)c1	-14.9%
CCN1CCCN(S(=O)(=O)c2cc(OC)ccc2OC)CC12CCOCC2	i
O=C(c1cccs1)c1cn(CCOc2ccc(F)cc2)c2ccccc12	-29.6%
Cc1ccc(Cl)cc1N1CCN(C(=O)c2ccc3c(c2)N(Cc2ccccc2)CCS3)CC1	8.91µM*
O=C(NC1CCN(c2cc(-c3ccc(Cl)cc3)[nH]n2)CC1)c1ccc2[nH]ccc2c1	-14.7%
Cc1ccc2c(c1)-c1c(c(C(=O)N3CCN(c4cc(C)ccc4C)CC3)nn1C)CS2	12.6µM*
O=C(Nc1cccc(-c2nnc3n2CCCC3)c1)c1nccc2ccccc12	4.47µM*
COc1cc(C2C(C(=O)Nc3ccc(Cl)cc3)=C(C)Nc3nc(SC)nn32)cc(OC)c1OC (configuration not stated)	-4.6%
O=[S+]1([O-])NCC2(CCN(CC3CC3)C2)Oc2ncccc21 (configuration not stated)	4.1%
Cc1csc(CN(C)C(=O)CN2C[C@@H]3CC[C@H](CC2=O)N3)n1	3.7%
Cc1cc2nc(-c3cc(NC(=O)c4cc5ccccc5o4)ccc3Cl)oc2cc1C	i
Cc1cccc(CN2C[C@@H](F)[C@@H](OCc3nc4ccccc4n3C)C2)n1	i
CCn1nc(C)c(CN(CCOC)C(=O)C2COc3ccccc3C2)c1C (configuration not stated)	-6.0%
CCNC(=O)C1(c2ccc(NC(=O)C(C)C)cc2)CCCCC1	-12.6%
COc1ccc(CN2C(=O)O[C@@H]3CN(Cc4nc[nH]c4C)C[C@@H]32)cc1OC	5.6%
CCCn1c2ccccc2c2cnn(CC(=O)N3CCC(C)CC3)c(=O)c21	i
CCOC(=O)c1ccc2c(c1)[C@@H]1C=CC[C@@H]1[C@H](c1cccc(OC)c1OC)N2	0.447µM*
CC(=O)C1=C(c2ccc(Br)cc2)N(C(C)=O)n2c(nnc2C2CCCCC2)S1	1.41µM*
CC(=O)NC[C@H]1C[C@@H]2CCN1C[C@@H]2c1cc(-c2ccccc2)nc(C)n1	i
CC(=O)NC[C@H]1O[C@H](Cc2cc(-c3ccc(F)cc3)on2)CC[C@@H]1O	i
Cc1cnc(CC2CCN(C(=O)CCc3c[nH]c4ccccc34)C2)n1CC1CC1 (configuration not stated)	i
CO[C@H]1[C@H](NC(=O)c2cc3ccccc3[nH]2)c2ccccc2C12CCNCC2	-5.5%
CC(C)(C)c1cnc([C@@H]2COCCN2Cc2ccccc2O)[nH]1	2µM*
CC(C)C1=NOC2(CCN(Cc3c[nH]c4ccccc34)CC2)C1	-5.7%
SMILES	Pf Dd2 growth
Cc1ccc(-c2nnc(C3CN(C(=O)Cc4cccc(F)c4)CC34CCOCC4)o2)cc1 (configuration not stated)	i
CN1C(=O)CC(C(=O)O)C12CCN(Cc1cn(C)nc1-c1ccccc1)CC2 (configuration not stated)	-6.7%
COC(=O)c1c(NC(=O)c2ccc(OC)cc2)c2cc(NC(C)CCn3cccn3)cnc2n1C (configuration not stated)	-20.3%
CCCSc1nc2ccccc2c(=O)n1-c1ccccc1OC	-8.1%
O=C(NC[C@H]1O[C@@H]2C[C@@H](CC(=O)N3CCC(F)(F)C3)O[C@@H]2[C@@H]1O)Nc1ccc(F)cc1	-0.9%
Cc1cnc(CC2CCCN(C(=O)CCc3c[nH]c4ccccc34)C2)n1C(C)C (configuration not stated)	4.47µM*
CN(C1CCc2nn(C)c(=O)n2CC1)S(=O)(=O)c1ccc(Cl)s1 (configuration not stated)	14.6%
COc1ccc(NC(=O)Nc2cccn3nc(C(C)C)nc23)cc1	-23.2%
CCOc1ccccc1NC(=O)N1CCC(c2noc(COC)n2)C1 (configuration not stated)	-7.1%
CN(Cc1ccccc1C(F)(F)F)Cc1cccn1C	16.1%[44.1 µM]
CC(C)NC(=O)Nc1ccc([C@H]2OCC(=O)N(CCN)[C@@H]2CO)cc1	14.7%[44.1 µM]
Cc1ccc(C(=O)N2CCC3(C2)C(=O)Nc2ccccc23)cc1 (configuration not stated)	-10.2%
C=CCCC(CN1CCCC1)Oc1ccc(-c2ccccc2)nn1 (configuration not stated)	11.2µM*
COc1ccc(CNC(=O)c2ccc3c(c2)N(Cc2ccccc2)CCS3)cc1	-5.6%
COCC1CN(C(C)=O)CC12CCN(S(=O)(=O)c1cccs1)CC2 (configuration not stated)	-5.0%
Cc1ccc(-c2cnc([C@@H]3COCCN3Cc3cnc[nH]3)[nH]2)cc1	i
COC(=O)CNC(=O)c1cc(-c2cnccc2Cl)c2cccn2n1	0.6%
CCCc1nn(-c2ccccc2C)c(OC(C)=O)c1-c1ccc(NC(=O)CC)cc1	i
C#C[C@H]1CN2CC[C@H]1C[C@@H]2COC(=O)Nc1ccc(C(C)(C)C)cc1	-14.7%[44.1 µM]
O=C(c1ccco1)c1cn(CCOc2ccc(F)cc2)c2ccccc12	1.26µM*
O=C(Nc1cc(Cl)cc(Cl)c1)c1ccc(F)c(S(=O)(=O)N2CCCC2)c1	-15.8%
Cc1cccc(OCC(=O)NC(C)C(=O)N2CCN(c3ccccn3)CC2)c1 (configuration not stated)	i
O=C(CN1CCOC(c2ccc(F)cc2)C1)NCc1ccccn1 (configuration not stated)	-0.9%
Cc1nc(-c2c3n(c(=O)n(CCOc4ccccc4)c2=O)CCCCC3)no1	10.9%
COCC1CN(C)CC12CCN(Cc1ccc(F)c(Cl)c1)CC2 (configuration not stated)	5.01µM*
SMILES	Pf Dd2 growth
CCCNC(=O)N1CCC(c2noc(COc3ccc(F)cc3)n2)C1 (configuration not stated)	-28.6%
Cc1cc(NC(=O)c2cc(Cl)ccc2Cl)ccc1-c1cc2ccccc2oc1=O	11.2µM*
Cc1cnc(C(=O)NC2C[C@H]3CC[C@@H](C2)N3C(=O)COc2ccccc2)cn1 (some centres not stated)	i
COc1ccc(C(=O)N2CC[C@@H](CC(=O)O)[C@@H](CCN3CCCN(C(C)=O)CC3)C2)cc1	29.8%
COc1cccc(NC(=O)C2CCCN(c3ncnc4onc(C)c34)C2)c1 (configuration not stated)	-19.7%
Cc1ccc(C2(O)CCN(c3ncccc3C(F)(F)F)CC2)nc1	-19.1%
COc1ccc(Cl)cc1NC(=O)C1CCN(c2nnc(C)c3c(C)n(-c4ccccc4)nc23)CC1	i
COc1ccc(-c2ccc(CN)cc2)cc1	-12.4%[44.1 µM]
Cc1ccccc1Cn1c2ccccc2c2cnn(CC(=O)NCc3ccccn3)c(=O)c21	-0.1%
COc1ccc(C)cc1NC(=O)Cn1nc2n(c1=O)CCCCC2	8.6%
COc1ccccc1C(=O)N1CCC(C(=O)O)(c2ccccc2)CC1	4.3%
O=C(NCC1CCN(Cc2cccc(Cl)c2)CC1)Nc1cc(Cl)ccc1Cl	i
CCCN(CCC)CCNC(=O)CN1C(=O)COc2ccc(S(=O)(=O)N3CCC(C)CC3)cc21	4.47µM*
CC(=O)NC1(C)CCN(Cc2cccc(-c3cccc(Cl)c3)c2)C1 (configuration not stated)	-13.6%[44.1 µM]

High-throughput results as filed in PubChem.
